Screens from PubChem BioAssay.
Only some compounds are listed: those with a hit (about 3.7% of all), similar ones and a draw of the others.
Kir21 block: blocks the mouse Kir2.1 inward-rectifier potassium channel. actives 0.85% (n = 310,000). B-score at 10 µM. AID 1672. HEK293-Kir2.1, FluxOR thallium flux fluorescence; active compounds read low;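 active = fluorescence ratio B-score at or below minus 3 SD of library scores, with starting-brightness B-score within 2 SD, cut at about -4.2 in these data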;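 note: channel flux triggered by added potassium and thallium sulfate stimulus; B-score of peak minus minimum fluorescence over baseline after thallium stimulus; more negative B-score means stronger Kir2.1 block with less thallium influx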
GPR7 antag: blocks human GPR7 receptor signaling | actives 1.1% (n = 290,000) | P48145 | GPR7-expressing cells, fluorescence antagonist assay | AID 1861 | inhibition, % at 4.4 µM; in the data active = inhibition above about 16%, passing the limit was not always enough;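 note: cells stimulated with the agonist NPW; 0% = agonist with vehicle and 100% = vehicle without agonist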
Target sequence (P48145 whole entry, looked up): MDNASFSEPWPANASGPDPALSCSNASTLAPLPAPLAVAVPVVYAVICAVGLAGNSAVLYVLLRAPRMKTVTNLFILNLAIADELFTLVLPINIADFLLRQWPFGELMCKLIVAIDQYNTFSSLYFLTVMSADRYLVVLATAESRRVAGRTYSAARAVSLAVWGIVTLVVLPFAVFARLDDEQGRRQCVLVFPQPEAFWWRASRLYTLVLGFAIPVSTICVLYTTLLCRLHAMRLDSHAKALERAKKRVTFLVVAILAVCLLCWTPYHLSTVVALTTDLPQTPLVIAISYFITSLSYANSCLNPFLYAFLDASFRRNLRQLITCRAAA
ANO1 activ: mouse TMEM16A channel activation, primary screen. Q8BHY3. HEK293 TMEM16A/YFP-H148Q/I152L, iodide quench fluorescence; active compounds read low. B-score at 10 µM. actives 0.3% (n = 340,000). AID 623877;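 active = fluorescence-ratio B-score plate-corrected deviation score at least 3 library SD below zero, with starting fluorescence score within 5 deviations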;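 note: channel opened by trigger with iodide after compound preincubation; score built on the fluorescence ratio of max minus min over baseline; more negative score means more quench and so TMEM16A activation or potentiation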
TMEM16A inh: mouse TMEM16A channel inhibition, primary screen | normalized B-score (activity score, 25-100; higher = stronger inhibition) at 10 µM | actives 1.2% (n = 310,000) | Q8BHY3 | HEK293 TMEM16A/YFP iodide influx fluorescence, ionomycin;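 active = ratio plate-corrected score three or more library SD toward inhibition, starting fluorescence score within five deviations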;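 note: score derived from kinetic fluorescence span divided by baseline fluorescence per well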
CHT allo act: human CHT allosteric activation; AID 488977; B-score at 10 µM; CHT-expressing cells, membrane potential dye, choline EC20; active compounds read high; LV-AA mutant CHT in HEK293 cells; Q9GZV3; actives 0.49% (n = 310,000);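 active = initial fluorescence not abnormally high and integrated response B-score, plate-corrected, over 3 SD above library mean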
CHT block: inhibits the human high affinity choline transporter; B-score at 10 µM; AID 488975; actives 0.86% (n = 310,000); CHT-expressing cells, membrane potential dye, choline response; active compounds read low; Q9GZV3;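 active = B-score over 3 SD under the library average, and starting fluorescence ratio not unusually high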;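 note: choline stimulus applied at its EC90 after an EC20 pre-addition; B-score computed on integrated fluorescence ratio after choline addition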
Starred values were filed as active, the others as inactive; i = inactive; . = not tested or not shown.

SMILES | Kir21 block | GPR7 antag | ANO1 activ | TMEM16A inh | CHT allo act | CHT block
O=C(O)C1CCc2nc(NCc3ccccc3)nc(NCc3ccccc3)c2C1 (stereo not drawn) | . | . | i | . | . | .
COC(=O)C1=C(C(=O)OC)[C@]2([C@H]3CC=CCN[C@@H](Cc4ccccc4)C(=O)N3Cc3ccccc3)C=C[C@H]1O2 | . | . | -10* | . | . | .
COc1ccc(N(C(=O)c2ccco2)C(C(=O)NC2CCCC2)c2ccc(C)cc2)c(OC)c1 (stereo not drawn) | 1.8 | 6 | i | . | . | .
CSc1ccc(CN2CCN(Cc3ccc([N+](=O)[O-])cc3)CC2)cc1 | -0.7 | 31* | i | i | i | i
CCOc1ccc(CC(=O)OCc2cc(=O)n3cc(Br)ccc3n2)cc1 | 2.3 | -9 | i | i | i | i
Cc1ccc(/C=N/NC(=O)CNC(=O)c2cccc([N+](=O)[O-])c2C)o1 | -0.01 | 4 | i | i | i | i
O=S(=O)(c1ccc(Cl)c(Cl)c1)c1snnc1-c1ccccc1 | -4.2* | -8 | i | . | . | .
CCCn1c(N)c(N(CCOC)C(=O)c2ccc(S(=O)(=O)N3CCOCC3)cc2)c(=O)[nH]c1=O | . | . | i | . | . | .
CCC(=O)Nc1nc(=S)ss1 | 0.8 | 1 | i | i | i | i
Cc1ccc(OCCCCN2CCCCC2)c(C)c1 | 0.68 | -11 | i | i | i | i
Cc1ccsc1/C=N/NC(=O)c1cc(-c2ccncc2)nc2ccccc12 | 1.5 | 1 | -5* | i | i | i
CN(C)S(=O)(=O)c1cc(NC(=O)COC(=O)C2COc3ccccc3O2)ccc1Cl (stereo not drawn) | -0.01 | -4 | i | i | i | i
CC(C)C(=O)N1CCN(c2ccc(NC(=O)c3ccc4c(c3)OCCO4)cc2Cl)CC1 | -0.61 | 1 | i | 100* | i | i
COc1ccc2[nH]c3c(NCCC4=CCCCC4)ncnc3c2c1 | 0.67 | 23* | i | . | . | .
CCCCC1CN2CCc3c([nH]c4ccccc34)C2(C)C1 (stereo not drawn) | -2.5 | -1 | i | i | i | i
COc1ccc(C[C@H]2CN3C(=NC[C@@H]3Cc3ccc(O)cc3)N2CCNC(=O)c2ccc(C)c(Br)c2)cc1 | -3.9 | 8 | i | i | i | i
COc1ccccc1C(=O)Nc1ccnn1C1CCN(Cc2cc(C)c(C)cc2C)CC1 | -1.4 | -19 | i | i | i | -5.3*
COc1ccccc1NC(=O)COc1cccc(-n2cnnn2)c1 | 0.7 | -7 | i | i | i | i
CN1CCN(S(=O)(=O)c2ccc(NC(=O)c3ccc(F)cc3)cc2)CC1 | -0.34 | -7 | i | i | i | i
Cc1cc2cc(CNC(=O)Nc3ccc(Cl)c(Cl)c3)ccc2n1C | 0.03 | -12 | i | i | i | i
CCOC(=O)c1[nH]c(C)c(C(=O)O)c1C | . | -5 | . | . | . | .
COc1ccc(C(=O)c2coc3ccc(O)c(CN4CCCC4)c23)cc1 | -1.4 | 7 | i | i | i | i
COC(=O)c1cc(NC(=S)Nc2cc(Cl)cc(Cl)c2)cc(C(=O)OC)c1 | -0.15 | -13 | i | 100* | i | i
Nc1ccc(-c2cc(-c3cccc(N)c3)nc(-c3ccccc3)n2)cc1 | -0.06 | 29* | i | i | i | i
O=C(Cc1ccccc1)c1ccc(O)cc1O | . | . | i | . | . | .
SMILES | Kir21 block | GPR7 antag | ANO1 activ | TMEM16A inh | CHT allo act | CHT block
OC(CNCc1ccccc1)(c1ccccc1)c1ccccc1 | -4.6* | 14 | i | i | i | i
C=CCc1ccc(OCCCNCc2ccccc2)c(OC)c1 | -8* | -12 | i | i | i | i
CC(C)c1ccccc1NC1=CC(=O)CC(C)(C)C1 | -1.2 | 12 | i | i | i | i
CN(C)CCN(C(=O)c1ccc2c(c1)OCCO2)c1nc2ccc(Cl)cc2s1 | 1.8 | -16 | i | i | i | i
CC(C)(C)C(=O)NC(=S)NNC(=O)c1sc2ccccc2c1Cl | 2.1 | -8 | -12* | 100* | i | i
Cc1ccc(C)n1-n1cnc2sc(-c3ccccc3)cc2c1=O | -2.4 | -2 | i | i | i | i
O=C1NC(=S)/C(=C\c2ccc(-c3ccccc3Cl)o2)S1 | -1.3 | -5 | -5.8* | i | i | i
O=C(COC(=O)c1ccccc1NCCO)NCC1CCCCC1 | . | . | i | . | . | .
COc1cc(F)c(S(=O)(=O)N2CCOc3ccccc32)cc1OC | -5.3* | -15 | i | i | i | i
COc1ccc(S(=O)(=O)N2CCOCC2)cc1NC(=O)Cc1ccc2c(c1)OCCO2 | . | . | i | . | . | .
O=C(OCCCCN1C(=O)c2ccccc2C1=O)c1ccc(S(=O)(=O)N2CCCC2)cc1 | 0.91 | -8 | i | 25* | i | i
COc1ccccc1NS(=O)(=O)c1cc(Cl)ccc1OC | -4.8* | 12 | i | i | i | i
COc1cccc(/C=C/C(=O)c2ccc(C)c([N+](=O)[O-])c2)c1 | -5.8* | 3 | i | i | i | i
CCn1c(COc2ccc(Cl)cc2)nnc1SCc1ccc(C#N)cc1 | -4.8* | 23 | i | i | i | i
CC1(C)SC(=S)N(/N=C/c2ccc(O)cc2)C1N(O)C(=O)Nc1ccc([N+](=O)[O-])cc1 (stereo not drawn) | 1.5 | -5 | i | 100* | i | i
COc1ccc(O)c(CN2CCC(n3nccc3NC(=O)C3CCCC3)CC2)c1 | -1.6 | 12 | i | i | i | i
Cc1ccccc1OCCC(=O)OCC(=O)Nc1c(C)nn(-c2ccccc2)c1C | 0.04 | . | i | i | i | i
Cc1c(Cl)cccc1NC(=S)N1CCN(S(=O)(=O)c2cccs2)CC1 | 1.1 | 16 | i | i | i | i
Fc1ccc(Nc2c3c(nc4ccccc24)CCC3)cc1 | -5.1* | -3 | i | i | i | i
C#CCOCCOCCOCCNc1nc(N2CCN(C(=O)CCCCCCCCCCNC(=O)Cn3cc(CCCCCN)nn3)CC2)nc(N2CCN(C(=O)CCCCCCCCCCNC(=O)[C@H]([C@@H](C)CC)n3cc(CCCCCN)nn3)CC2)n1 | . | . | -13* | 25* | i | i
CC1CCN(CCOc2ccc(OCc3ccccc3)cc2)CC1 | -7.1* | 5 | i | i | i | i
O=C(NC(Cc1ccccc1)C(=O)N1CCN(S(=O)(=O)c2ccccc2F)CC1)c1ccccc1 (stereo not drawn) | . | . | i | . | . | .
